Data taken from PubChem BioAssay AID504753 (Sanford-Burnham Center for Chemical Genomics, 2011).
Out of some 2,400 compounds screened, about 820 (34%) were called active.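 The calls were made as follows: active = inhibition of at least 50% at 20 µM in any single replicate; inactive = the rest.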 A selection follows.

test system: glucose-6-phosphate dehydrogenase-6-phosphogluconolactonase (PfGluPho), Plasmodium falciparum 3D7; experiment: PfG6PD inhibitors, hit retest, confirmation, biochemical, fluorescence intensity, single concentration (AID 504753); settings: recombinant PfGluPho, NADPH-diaphorase-resazurin fluorescence; at 20 µM; hits give high values;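 also: 0% = DMSO with substrate and 100% = DMSO lacking glucose-6-phosphate substrate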

| Compound | inhibition |
| --- | --- |
| O=[N+]([O-])c1c(NCCO)cc(Sc2nc3ccccc3s2)c2nonc12 | 68.6% (active) |
| COCCNC(=S)Nc1cc(S(=O)(=O)N2CCOCC2)ccc1N1CCCCC1 | 44.5% (inactive) |
| O=C(/C=C/c1ccco1)Nc1ccc(Oc2ccccc2)cc1 | -1.92% (inactive) |
| O=c1c2c(nc3cc(-c4cccc(Cl)c4)[nH]n13)CCCC2 | 41.6% (inactive) |
| O=c1[nH]c2ccccc2n2c(-c3ccccc3)nnc12 | 102% (active) |
| O=C(Nc1nc(-c2ccncc2)cs1)C1COc2ccccc2O1 (centres undefined) | 52.1% (active) |
| Cc1c(-c2ccccc2)n[nH]c1C(=O)N=Nc1c(O)[nH]c2ccccc12 | 38.1% (inactive) |
| S=C(NN=Cc1ccccn1)Nc1ccccn1 | 39.7% (inactive) |
| CCc1c(C)sc(NC(=O)c2cccs2)c1C(N)=O | 16.4% (inactive) |
| S=c1[nH]nc(-c2cc(-c3ccccc3)n[nH]2)n1/N=C/c1c2ccccc2cc2ccccc12 | -2.97% (inactive) |
| CCOC(=O)C1=C(c2ccc(OC)cc2)C(=O)c2ccccc2C1=O | 82.8% (active) |
| C=CCc1ccccc1OCC(=O)N/N=C/c1ccccc1OCC | 55.4% (active) |
| Oc1c(C=Nc2cccc3nsnc23)ccc2ccccc12 | 27.2% (inactive) |
| O=C(CCn1nnc2ccccc21)OCC(=O)c1ccc([N+](=O)[O-])cc1 | 12.8% (inactive) |
| O=C(CSc1cccc2cccnc12)N/N=C/c1cccnc1 | 15.1% (inactive) |
| Nc1ccc(-c2nnc(-c3ccc(-c4ccccc4)cc3)o2)cc1 | 15.4% (inactive) |
| Cn1c(-c2sccc2OCc2cccc(C(F)(F)F)c2)n[nH]c1=S | 52.9% (active) |
| Nc1ccc2nc3c(=O)[nH]c(=S)[nH]c3nc2c1 | 23.1% (inactive) |
| CCOc1ccc(-n2c(N)c(C(=O)NCC3CCCO3)sc2=S)cc1 (centres undefined) | 24.8% (inactive) |
| CCc1cc(C(N)=O)c(NC(=O)c2ccc(OC)cc2)s1 | 16% (inactive) |
| O=C(Nc1sc2c(c1C(=O)O)CCC2)c1ccccc1F | 33.8% (inactive) |
| O=C(CN1CCN(c2ccc(O)cc2)CC1)Nc1cc(S(=O)(=O)N2CCOCC2)ccc1Cl | 50% (active) |
| COc1ccc(OCc2n[nH]c(=S)n2N)cc1 | 46.2% (inactive) |
| N#Cc1ccccc1-n1c(N)c(C(=O)N2CCCC2)sc1=S | 31% (inactive) |
| O=C(NC1=CC(=O)c2ccccc2C1=O)c1ccccc1 | 51.5% (active) |

| Compound | inhibition |
| --- | --- |
| COc1ccc(Cl)cc1NC(=O)CN(C)C(=O)CCCc1c[nH]c2ccccc12 | 27.2% (inactive) |
| O=C(CSc1nnc(SCc2ccc(Cl)cc2)s1)N/N=C/c1ccccc1Cl | 30.5% (inactive) |
| CC(C)(C)c1nnc(NC(=O)C2c3ccccc3Oc3ccccc32)s1 | 27.4% (inactive) |
| CN1CCN(c2ccc(NC(=O)c3ccc4c(c3)OCCO4)cc2Cl)CC1 | 17.7% (inactive) |
| COc1ccc(-n2c(C)cc(C(=O)CSc3nnc(-c4cccs4)o3)c2C)cc1 | 14.3% (inactive) |
| C#CCOCCOCCOCCNc1nc(N2CCN(C(=O)CCCCCCCCCCNC(=O)Cn3cc(CCCCCN)nn3)CC2)nc(N2CCN(C(=O)CCCCCCCCCCNC(=O)[C@H](CO)n3cc(CCCSC)nn3)CC2)n1 | -12.8% (inactive) |
| O=[N+]([O-])c1ccc(N2CCN(c3ccc(O)cc3)CC2)c(Cl)c1 | 8.94% (inactive) |
| CC(C)(C)NC(=O)COc1ccc(CNc2ccc3[nH]c(=O)[nH]c3c2)cc1 | 66.8% (active) |
| O=C1OC(Oc2ccc(Br)cc2)(c2ccccc2)c2ccccc21 (centres undefined) | -21.5% (inactive) |
| S=c1[nH]nc(-c2cc(-c3ccsc3)n[nH]2)n1-c1ccccc1 | 12.6% (inactive) |
| COc1cccc(C(=O)Nc2nnc(S(=O)(=O)N3CCOCC3)s2)c1 | 81% (active) |
| Cc1ccc(NC(=O)Cn2sc3ccccc3c2=O)cc1 | 107% (active) |
| COc1ccc(Cl)cc1-n1c(=S)sc2c(=O)n(-c3ccc(F)cc3)c(SCC(=O)O)nc21 | 34.5% (inactive) |
| O=[N+]([O-])c1ccc(C=Nc2ccc(Cl)cc2Cl)s1 | 4.17% (inactive) |
| COCCNC(=O)Nc1ccc2nc(-c3ccco3)c(-c3ccco3)nc2c1 | 34.8% (inactive) |
| O=C(Nc1ccc(S(=O)(=O)N2CCOCC2)cc1)c1ccc2ncsc2c1 | 12.6% (inactive) |
| Cc1ccc(-c2nc3ccc(Cl)cn3c2Cc2ccccc2)cc1 | 16% (inactive) |
| COc1cccc(C(=O)Nc2nnc(S(=O)(=O)N3CCCCC3)s2)c1 | 76.5% (active) |
| COc1ccc(C(=O)Nc2ccccc2C(=O)N/N=C/c2ccc(O)c(OC)c2)cc1 | 26.4% (inactive) |
| Cc1ccc2nc(-c3ccc(Br)cc3)cn2c1 | 40.1% (inactive) |
| CC1=CC(C)(C)Nc2ccc(OC(=O)CN3C(=O)C4CCCCC4C3=O)cc21 (centres undefined) | 12.7% (inactive) |
| CCOc1ccccc1Nc1ccc2nonc2c1[N+](=O)[O-] | 45.4% (inactive) |
| CCOC(=O)c1sc(NC(=O)CSc2nc(C)cc(C(F)(F)F)n2)c(C#N)c1C | 29.8% (inactive) |
| Cn1c(-c2ccco2)nc2cc3ccccc3cc21 | 22.1% (inactive) |
